MOR-DOR inv ag: mu-delta opioid heterodimer inverse agonism. P35372+P41143. cell-based MOR-DOR heterodimer luminescence. inhibition, % at 9.3 µM. 0.21% of 340,000 active. AID 504357; in the data active = inhibition above about 22%, passing the limit was not always enough;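 also: 0% = cells with DMSO and 100% = wells without cells with DMSO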
bovine MsrA act: activates bovine MsrA enzyme; purified bovine MsrA, absorbance read-out; activation, % at 10.6 µM; 0.3% of 360,000 active; in the data active = activation above about 7.5%;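 also: 0% = vehicle and 100% = reference activator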
OPRM1-OPRD1 ag: OPRM1-OPRD1 heterodimerization agonism; AID 504326; 0.3% of 340,000 active; P35372+P41143; activation, % at 9.3 µM; cells, luminescence; in the data active = activation above about 18%;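 also: 0% = vehicle-treated cells and 100% = reference agonist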
MsrA inh: inhibits bovine methionine sulfoxide reductase A; inhibition, % at 15.5 µM; purified bovine MsrA, absorbance read-out; 0.75% of 360,000 active;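 also: 0% = vehicle wells with enzyme and 100% = reference inhibitor wells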
HTR5A inv ctr: inverse agonist of human HTR5A in OPRM1-OPRD1 counter-screen. P47898. HTR5A cell line, luminescence, inverse agonism. inhibition, % at 9.3 µM. 0.083% of 340,000 active. AID 504634; in the data active = inhibition mostly above about 23%, no sharp cut-off; inactive = mostly below about 18%;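 also: 0% = cells with DMSO and 100% = no-cell wells with DMSO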
Target sequence (P47898 whole entry, looked up): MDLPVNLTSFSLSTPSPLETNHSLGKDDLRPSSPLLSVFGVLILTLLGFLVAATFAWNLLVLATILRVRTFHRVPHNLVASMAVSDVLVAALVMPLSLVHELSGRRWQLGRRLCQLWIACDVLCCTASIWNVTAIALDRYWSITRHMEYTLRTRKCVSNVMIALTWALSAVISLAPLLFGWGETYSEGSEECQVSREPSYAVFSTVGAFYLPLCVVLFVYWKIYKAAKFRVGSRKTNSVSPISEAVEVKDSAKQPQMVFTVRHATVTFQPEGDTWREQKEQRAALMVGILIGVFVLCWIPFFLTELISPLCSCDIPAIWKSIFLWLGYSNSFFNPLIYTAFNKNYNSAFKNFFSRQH
HTR5A ag ctr: activates human HTR5A in OPRM1-OPRD1 agonist counter-screen; HTR5A agonist assay, luminescence, cell-based; activation, % at 9.3 µM; 0.61% of 340,000 active; in the data active = activation mostly above about 9.5%, no sharp cut-off; inactive = mostly below about 7.6%;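 also: 0% = cells with vehicle only and 100% = reference agonist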
MsrA conf: confirmation of bovine MsrA inhibitors; shares compounds with MsrA inh; purified bovine MsrA, absorbance read-out; inhibition, % at 15.5 µM; 41% of 2,300 active;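 also: coupled to thioredoxin reductase with NADPH and selenocystamine and DMSO as substrate; 0% = vehicle only and 100% = full effect of reference inhibitor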
* marks the source's active call; other numbers are inactive results; nt = no result shown. Only some compounds are listed: those with a hit (about 1.9% of all), similar ones and a draw of the others. Rule as the data show it, unless noted: active = inhibition above about 4.5%; inactive = the rest.

SMILES | MOR-DOR inv ag | bovine MsrA act | OPRM1-OPRD1 ag | MsrA inh | HTR5A inv ctr | HTR5A ag ctr | MsrA conf
O=C1c2ccccc2-c2nnc(-c3ccc(O)cc3)cc21 | 18 | 5 | -4 | -1 | -7 | -2 | nt
CCn1c(C)nc2cc(C(=O)N/N=C/c3ccc(O)cc3)ccc21 | 4 | -2 | -1 | 5.0* | 2 | 8 | 4
O=C(C(=O)N1CCC(CNS(=O)(=O)Cc2ccccc2)CC1)c1cccs1 | nt | nt | nt | 0 | nt | nt | nt
CCN(CC)C1=CC(=[N+]2CCCC2)CC(C)(C)C1 | 16 | -7 | -3 | 5.7* | 12 | -5 | 4
O=C(Nc1nnc(-c2ccncc2)o1)c1ccc(Br)s1 | -5 | -2 | 1 | 5.8* | 5 | -2 | 3
O=C(NCC(c1ccco1)N1CCCCC1)c1ccc([N+](=O)[O-])s1 (stereo not given) | nt | -1 | nt | 6.0* | nt | nt | 4
O=c1oc2c(-c3ccc([N+](=O)[O-])cc3)cc(O)cc2s1 | -17 | 2 | 3 | 7.5* | -2 | 1 | 0
COC(=O)c1ccc(-c2ccc(/C=N/NC(=O)Cc3nnc(N)s3)o2)cc1 | 2 | 1 | 0 | 4.8* | 18 | -1 | 4
O=C(CCN1C(=O)/C(=C\c2ccccc2)SC1=S)N1CCOCC1 | -3 | 0 | 0 | 0 | 11 | -4 | nt
O=S1(=O)N=C(N(CCO)/N=C/C=C/c2ccccc2)c2ccccc21 | -7 | -8 | 2 | 8.3* | 4 | 6 | 5.7*
CC(=O)C1=C(C)N(CC(C)C)C(=S)NC1c1cccc(Cl)c1 (stereo not given) | nt | nt | nt | 1 | nt | nt | nt
Nc1nnc(CC(=O)N/N=C/c2ccc(-c3ccccc3)o2)s1 | 7 | -5 | -1 | 6.6* | -24 | -1 | 7.9*
CCN(CC)c1ccc(NC2=C(Cl)C(=O)c3ccccc3C2=O)cc1 | -21 | -3 | 4 | nt | 16 | -2 | nt
O=C1c2ccc3c4c(ccc(c24)C(=O)N1c1cccc(O)c1)C(=O)N(c1cccc(O)c1)C3=O | -16 | 3 | 3 | 9.5* | 33 | -9 | 7.1*
Cc1ccc(C(=O)COC(=O)c2cnccn2)cc1 | 2 | -6 | 0 | 0 | -10 | -3 | nt
Cc1cc(C(=O)N/N=C/c2ccc[nH]2)n[nH]1 | -20 | -6 | 3 | 5.3* | 13 | 4 | 4
COc1ccc(/C=N/Nc2nn3cnnc3c3ccccc23)cc1 | 10 | -2 | -2 | 5.1* | -4 | 1 | 4
CCN(CC)C(=O)c1ccc(-c2ccccc2)cc1 | 20 | -7 | -4 | 0 | -16 | 1 | nt
O=C1NC(c2cccc(C(F)(F)F)c2)c2c(-c3ccccc3)n[nH]c21 (stereo not given) | nt | nt | nt | 0 | nt | nt | nt
CCOC(=O)N(C)C[C@H]1OCc2cn(nn2)CCCC(=O)N([C@@H](C)CO)C[C@@H]1C | nt | nt | nt | 0 | nt | nt | nt
Cc1ccc(Nc2n[nH]c(C)c2[N+](=O)[O-])cc1 | 9 | -1 | -2 | 2 | 18 | -2 | nt
Cc1oc2c(C)c3oc(=O)c(CC(=O)N[C@@H](CCCNC(N)=O)C(=O)O)c(C)c3cc2c1C | 0 | -1 | 0 | 4.9* | 21 | -6 | 2
NC(=O)N=Nc1c(O)[nH]c2ccc([N+](=O)[O-])cc12 | 6 | -5 | -1 | 3 | 11 | -4 | nt
CCSc1nc(N2CCOCC2)c2c(c1C#N)CCCC2 | -16 | -5 | 4 | 13* | -17 | -1 | 13*
COCc1cc(N2CCN(C(=O)OC(C)(C)C)C[C@@H]2C)ccc1N1CC[C@H](O)C1 | nt | nt | nt | -1 | nt | nt | nt
SMILES | MOR-DOR inv ag | bovine MsrA act | OPRM1-OPRD1 ag | MsrA inh | HTR5A inv ctr | HTR5A ag ctr | MsrA conf
NC1=C(c2ccc([N+](=O)[O-])cc2)C(=O)CO1 | -11 | -7 | 2 | 4 | -11 | 4 | nt
CN(C)C(=O)c1cc2c(c(-c3cccc(-c4ccccc4F)c3)n1)[C@@H](CCO)N(S(C)(=O)=O)C2 | nt | -2 | nt | 0 | nt | nt | nt
C#CCC1c2ccccc2CCN1CC=C (stereo not given) | nt | nt | nt | -1 | nt | nt | nt
CCN(CC)c1nc(N)c2c(N)n(-c3ccccc3C)c(=S)c(C#N)c2c1C#N | 0 | -13 | 0 | 8.0* | -15 | 6 | 9.3*
Cc1ccc2c(c1)/C(=C/c1ccccc1C)C(=O)N2 | -30 | -13 | 6 | 0 | -6 | 2 | nt
COc1ccc(C(=O)N/N=C/c2cc3ccccc3[nH]c2=O)cc1 | 12 | -4 | -2 | 5.0* | -1 | 0 | 4
